Screening results as filed in PubChem.
Rows were chosen to be rich in hits. Some 3% of all compounds tested hit in one or more screens of this group.
ATG4B inhibitor: blocks human ATG4B protease cleavage of LC3 substrate; inhibition, % at 8.33 µM; ATG4B cleavage of LC3-PLA2, NBD-HPC fluorescence, 1 h; AID 504462; 340,000 tested, 0.51% active; in the data active = inhibition above about 40%
PAFAH2 FP inh: inhibitors of human PAFAH2. Q99487. recombinant PAFAH2, FP-rhodamine activity probe, fluorescence polarization. inhibition, % at 3.39 µM. 340,000 tested, 0.99% active. AID 492956;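 active = inhibition above the mean over all tested compounds plus 3 SD, cut at about 30% in these data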;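 also: inhibitors block probe labeling of enzyme so polarization drops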
PAFAH1B3 FP inh: blocks human PAF acetylhydrolase 1B catalytic subunit 3. recombinant PAFAH1B3, FP-rhodamine probe, fluorescence polarization. inhibition, % at 3.39 µM. 340,000 tested, 0.28% active. AID 492972;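 active = inhibition above the screen-wide average of all tested compounds plus 3 SD, cut at about 25% in these data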
Target sequence (Q15102 whole entry, looked up): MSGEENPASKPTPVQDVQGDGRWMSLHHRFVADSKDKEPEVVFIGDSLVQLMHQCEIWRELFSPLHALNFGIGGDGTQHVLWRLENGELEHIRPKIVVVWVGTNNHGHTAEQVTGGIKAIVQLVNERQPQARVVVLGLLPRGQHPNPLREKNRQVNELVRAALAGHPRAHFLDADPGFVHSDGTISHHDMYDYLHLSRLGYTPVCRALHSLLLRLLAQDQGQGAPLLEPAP
DAGLB inh: blocks human DAGLB lipase activity; Q8NCG7; AID 504411; 340,000 tested, 0.059% active; HEK293T DAGLB membrane lysate, EnzChek fluorogenic substrate; inhibition, % at 5.17 µM; in the data active = inhibition above about 34%
PAFAH1B2 FP inh: blocks human PAF acetylhydrolase 1b catalytic subunit 2. P68402. recombinant PAFAH1B2, FP-rhodamine activity probe, fluorescence polarization. inhibition, % at 3.39 µM. 340,000 tested, 1.2% active. AID 492953;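 active = inhibition above the mean of all tested compounds plus 3 SD, cut at about 24% in these data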
pPAFAH inh: pPAFAH (human) enzyme inhibition; recombinant pPAFAH, FP-rhodamine probe fluorescence polarization; inhibition, % at 3.39 µM; 330,000 tested, 1.5% active; AID 463082; Q13093;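 active = inhibition above the mean inhibition across the screen plus 3 SD, cut at about 25% in these data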;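 also: inhibitors block binding of the rhodamine activity-based probe so polarization drops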
Target sequence (Q13093 whole entry, looked up): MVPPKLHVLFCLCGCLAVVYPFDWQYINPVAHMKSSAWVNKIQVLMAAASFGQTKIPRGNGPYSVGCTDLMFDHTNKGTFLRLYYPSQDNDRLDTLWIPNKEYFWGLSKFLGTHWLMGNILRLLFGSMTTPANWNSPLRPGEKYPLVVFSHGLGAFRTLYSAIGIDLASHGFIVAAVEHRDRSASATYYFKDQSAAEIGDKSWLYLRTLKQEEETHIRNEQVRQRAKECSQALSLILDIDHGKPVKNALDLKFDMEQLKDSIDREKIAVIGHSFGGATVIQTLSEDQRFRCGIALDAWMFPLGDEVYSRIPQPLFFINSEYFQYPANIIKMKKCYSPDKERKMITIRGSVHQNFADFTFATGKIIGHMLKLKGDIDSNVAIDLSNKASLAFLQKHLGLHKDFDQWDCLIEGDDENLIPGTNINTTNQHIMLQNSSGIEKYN
PAFAH2 confirm: PAFAH2 (human) inhibition, confirmed; shares compounds with PAFAH2 FP inh; recombinant PAFAH2, FP-rhodamine activity probe, fluorescence polarization; inhibition, % at 3.39 µM; 2,300 tested, 65% active;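 active = mean inhibition over three repeats above a set limit taken from the earlier primary screen, cut at about 30% in these data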;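 also: inhibitor blocks binding of rhodamine activity probe so polarization falls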
Numbers stand for hits; – = inactive; · = no result shown.

SMILES | ATG4B inhibitor | PAFAH2 FP inh | PAFAH1B3 FP inh | DAGLB inh | PAFAH1B2 FP inh | pPAFAH inh | PAFAH2 confirm
N#C/C(=C\c1c(Cl)cccc1Cl)c1nc2ccccc2o1 | – | 32.9 | – | – | – | – | 33.5
O=C(COC(=O)c1ccc2c(c1)OCO2)Nc1cccc(F)c1 | – | 81 | – | – | – | – | 84
O=C(COC(=O)/C=C/c1ccc(OC(F)F)cc1)Nc1cccc(S(=O)(=O)N2CCOCC2)c1 | – | 53 | – | – | – | – | 40
CC(C)NC(=S)NC(c1ccccc1)(c1ccccc1)c1ccccc1 | – | – | – | – | – | – | ·
CCCn1c(SC(C)C(=O)NCC2CCCO2)nc2sc3c(c2c1=O)CCC3 (stereo not drawn) | – | – | – | – | – | – | ·
CCOC(=O)/C=C1/SCC(=O)N1CC(=O)Nc1ccc2c(c1)CCC2 | – | – | – | – | – | · | ·
OC1CNc2c(ccc3ccccc23)C1 (stereo not drawn) | – | – | – | – | – | · | ·
Cc1nc(SC(C)C(=O)c2c(N)n(C)c(=O)n(C)c2=O)c2c(C)c(C)sc2n1 (stereo not drawn) | – | – | – | – | – | – | ·
CCCc1c(C(=O)NNc2ccc(C)cc2)cnn1-c1ccccc1 | – | 33 | – | – | – | – | –
O=C(COC(=O)C1=COCCO1)Nc1cccc(Oc2ccccc2)c1 | – | 90 | – | – | – | – | 74
O=C(COC(=O)C1CCCC1)Nc1cccc(Cl)c1Cl | – | 32.2 | – | – | – | – | –
O=C(O)c1cc(C(=O)O)cc(-c2ccc(/C=c3/sc4nc5ccccc5n4c3=O)o2)c1 | – | · | · | · | · | · | ·
COc1ccc([N+](=O)[O-])cc1NC(=O)COC(=O)C1CC1 | – | 49.0 | – | – | – | – | –
COCC(C)NC(=O)c1cc2c(ccc3ccccc32)oc1=O (stereo not drawn) | – | – | – | – | – | – | ·
COc1cc(/C=C/C(=O)OCC(=O)NCc2ccccc2OC)ccc1O | – | 49.7 | – | – | – | – | 48.7
COc1ccc(N(CC(=O)NC2CCS(=O)(=O)C2)S(=O)(=O)c2ccc(Cl)c(Cl)c2)cc1 (stereo not drawn) | – | – | – | – | – | · | ·
O=C(COC(=O)c1ccc(O)cc1)Nc1ccccc1 | – | 92 | – | – | – | – | 80
COc1ccc(OC)c(S(=O)(=O)CC(=O)c2cc3ccc(OC)cc3oc2=O)c1 | – | – | – | – | – | – | ·
NC(=O)Nc1ccc(C(=O)OCC(=O)Nc2sccc2C(N)=O)cc1 | – | – | – | – | – | · | ·
COc1ccc2[nH]c3c(c2c1)CCN1C(=O)C(CC(=O)NC/C=C(\C)CCC=C(C)C)C[C@H](C(=O)N2CCCCC2)[C@@]31C (stereo partly drawn) | · | – | – | – | – | – | ·
COC(=O)c1ccc(-c2nc(CN3CCN(C(=O)c4ccco4)CC3)c(C)o2)cc1 | · | · | · | – | · | · | ·
COc1ccc(C(=O)OCC(=O)NC(C)CCc2ccccc2)cc1 (stereo not drawn) | – | 75 | – | – | – | – | 68
COc1cccc(OC)c1C(=O)Nc1ccccc1N1CCCCC1 | – | – | – | – | – | – | ·
Cc1cccc(CCN2C(N(C)C)=NC[C@@H]2C)c1 | – | – | – | – | – | – | ·
COc1cccc(NC(=O)CSCc2nc3sc(C)c(C)c3c(=O)[nH]2)c1 | · | · | · | – | · | · | ·
SMILES | ATG4B inhibitor | PAFAH2 FP inh | PAFAH1B3 FP inh | DAGLB inh | PAFAH1B2 FP inh | pPAFAH inh | PAFAH2 confirm
COc1ccc(/C=C2\SC(N3CCCCC3)=NC2=O)cc1OC | – | – | – | – | – | – | ·
O=C(COC(=O)c1ccc(O)cc1)NCC1COc2ccccc2O1 (stereo not drawn) | – | 32 | – | – | – | – | –
Cc1cc(NC(=O)CSc2nnc(C)n2C)no1 | – | – | – | – | – | – | ·
COc1ccccc1CNC(=O)COC(=O)/C=C/c1ccc2c(c1)OCO2 | – | 38.6 | – | – | – | – | 42.8
CC(C)n1nccc1NC(=O)COC(=O)c1ccc(NC(N)=O)cc1 | – | 65 | – | – | – | – | 46
CN(C)c1ccc(NC(=O)CSc2nnc(-c3ccco3)c(-c3ccco3)n2)cc1 | – | – | – | – | – | – | ·
COc1cc(/C=C/C(=O)OCC(=O)N(C)Cc2ccccc2)ccc1O | – | 32.7 | – | – | – | – | –
O=C(COC(=O)c1ccc2[nH]c3c(c2c1)CCCC3)Nc1ccccc1Cl | – | 32 | – | – | – | – | –
Cc1ccc(C(=O)OCC(=O)NCCc2ccc(F)cc2)cc1S(=O)(=O)N1CCOCC1 | – | 47.3 | – | – | – | – | 37.2
CC(=O)c1cccc(NC(=O)COC(=O)C2=COCCO2)c1 | – | 44 | – | – | – | – | 38
Cc1cccc(C)c1NS(=O)(=O)c1cc2c3c(c1)CCN3C(=O)CC2 | – | – | – | – | – | – | ·
CCCCN(C(=O)c1cccc(N2C(=O)c3ccccc3C2=O)c1)c1c(N)n(CC(C)C)c(=O)[nH]c1=O | – | – | – | – | – | – | ·
Nc1ccc(C(=O)N/N=C/c2cn(Cc3ccc(F)cc3)c3ccccc23)cc1 | – | – | – | – | – | · | ·
COc1cc(/C=C/C(=O)OCC(=O)NCc2ccc(F)cc2)ccc1O | – | 69.3 | – | – | – | – | 56.3
COC(=O)CCCC1=CC2=CC(=O)C(C)(O)C(=O)C2=CO1 (stereo not drawn) | · | · | · | · | · | – | ·
COc1cccc(C=NN2CCCCCC2)c1OC | – | – | – | – | – | · | ·
CC1=C(C#N)C(=O)NC(=O)/C1=C\c1ccc(-c2ccc(C)cc2[N+](=O)[O-])o1 | – | 35 | – | – | – | · | –
O=C(/C=C/c1ccc(Cl)cc1Cl)c1ccc[nH]1 | – | – | – | – | – | – | ·
Cc1ccc(NC(=O)C2(c3ccccc3)CCOCC2)c([N+](=O)[O-])c1 | – | – | – | – | – | – | ·
O=C(CCC1CCCC1)NNC(=O)COc1ccc(Br)cc1 | – | 35.0 | – | – | – | – | –
Cc1ccc(-n2nc3c(=O)n(C(C)C(=O)NC4CC4)nc(C)c3c2C)cc1 (stereo not drawn) | – | – | – | – | – | – | ·
COCCN(C(=S)Nc1ccc(OC)c(Cl)c1)C1CCN(C(C)=O)CC1 | · | · | · | – | · | · | ·
Cc1ccc(S(=O)(=O)Nc2ccc(C(=O)Nc3cc(C)on3)cc2)cc1 | – | – | – | – | – | – | ·
O=C(COC(=O)c1cccnc1Cl)Nc1ccc2c(c1)OCCO2 | – | 36 | – | – | – | – | 30
Cc1cc(=O)[nH]c(SCC(=O)Nc2ccccc2[N+](=O)[O-])n1 | – | – | – | – | – | – | ·
O=C(COC(=O)/C=C/c1cccc(F)c1)NC1CCCC1 | – | 73.4 | – | – | – | – | 67.4
COCCNC(=O)CCN1N=C(c2ccccc2)CCC1=O | – | – | – | – | – | – | ·
CC1CCC(NC(=O)c2cccn2C)CC1 (stereo not drawn) | – | – | – | – | – | · | ·
O=C(COC(=O)/C=C/c1ccc(F)cc1)Nc1cccc(S(=O)(=O)N2CCCC2)c1 | – | 53 | – | – | – | – | 44
